CBX7 inh – inhibitors of human CBX7 binding to H3K27me3 peptide; AlphaScreen His6-CBX7 / biotin-H3K27me3 peptide binding; hits give low values; hit rate 1.1% among 66,000; normalised signal (fraction of DMSO) (no concentration beside the values); O95931; in the data active = normalised signal below about 0.5
Target sequence (O95931 whole entry, looked up): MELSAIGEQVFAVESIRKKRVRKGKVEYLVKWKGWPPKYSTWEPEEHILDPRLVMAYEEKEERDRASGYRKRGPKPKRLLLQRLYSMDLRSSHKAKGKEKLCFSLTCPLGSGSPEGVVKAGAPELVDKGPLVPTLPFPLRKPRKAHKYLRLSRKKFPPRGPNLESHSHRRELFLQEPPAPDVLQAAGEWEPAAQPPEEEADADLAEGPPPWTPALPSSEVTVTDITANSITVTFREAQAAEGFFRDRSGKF
* hit, by the source's call; ! = not confirmed by another sample. Shown is part of a subset that was picked to be rich in hits.

SMILES	CBX7 inh
CCc1cccc(NC(=O)CCc2c(C)nc3cc(-c4ccccc4)nn3c2C)c1	0.999
COc1ccc(Cl)cc1S(=O)(=O)NCCc1c(C)[nH]c2ccc(F)cc12	0.924
C=CCc1ccccc1OCC(O)CN1CCC(C)CC1 (stereo not drawn)	1.51
CCCN(CCC)S(=O)(=O)c1ccc(C(=O)Nc2nnc(-c3ccccc3Cl)o2)cc1	1.13
O=C(Nc1ccc(C#CC2(O)CCCCC2)cc1)C(c1ccccc1)c1ccccc1	0.851
CCOC(=O)Cn1c(=O)c(-c2ccccc2NCc2ccccc2)nc2ccccc21	0.977
COc1ccc(Nc2nc(-c3ccccc3F)nc3ccccc23)c(OC)c1	1.42
COc1ccc(NC(CNS(=O)(=O)c2ccccc2)c2ccccc2)cc1 (stereo not drawn)	0.294*
COc1ccc(C(=O)NCc2nnc(SCC(=O)Nc3cc(C)on3)o2)cc1OC	0.956
O=C(CCc1nc(-c2cccs2)no1)Nc1ccc(Oc2ccccc2)cc1	0.972
COc1ccc(Nc2cc(C(=O)NCCCN3CCCC(C)C3)c3ccccc3n2)cc1 (stereo not drawn)	0.951
O=C(Nc1nc(-c2ccncc2)cs1)c1ccc(S(=O)(=O)N2CCCc3ccccc32)cc1	0.863
COc1ccccc1Nc1cc(C(F)(F)F)nc2c(OC)ccc(OC)c12	0.205*
Cc1oc(-c2ccccc2Cl)nc1CSCC(=O)NC1CCCCC1	0.712
COc1ccc(-n2cnc3cc(NS(=O)(=O)c4ccccc4)ccc32)cc1	0.772
COc1ccc(C2c3c(-c4ccccc4)n[nH]c3C(=O)N2c2ccccc2)cc1 (stereo not drawn)	0.381*
COc1ccc(OCc2nc(C#N)c(N3CCOCC3)o2)cc1	1.02
N#Cc1nc(COc2ccccc2F)oc1N1CCCC1	0.882
COc1ccccc1-n1c2c(cc(C(=O)N3CCC(C)CC3)c1=O)C(=O)CC(C)(C)C2	1.01
CC1CCN(Cc2cc(Cn3ccnc3)c3cccnc3c2O)CC1	0.00606*
CCOc1cccc2sc(NC(=O)c3ccc(S(=O)(=O)N4CCCc5ccccc54)cc3)nc12	1.19
Cc1ccc(C(NC(=O)CC(C)C)c2ccc3cccnc3c2O)cc1 (stereo not drawn)	0.628
O=C(Cc1ccc(NC2=NC3CS(=O)(=O)CC3S2)cc1)NCCC1=CCCCC1 (stereo not drawn)	0.773
COC(=O)c1nnn(-c2nonc2N)c1CSc1nc2ccccc2o1	1
CCCn1cnc2cc(NCc3cccc(OC)c3OC)ccc21	0.673
SMILES	CBX7 inh
Cc1nnc(NC(=O)c2ccc(S(=O)(=O)N3CCCC3)cc2)o1	0.0237*
CCCC(=O)NC(c1ccc(C(C)C)cc1)c1cc(Cl)c2cccnc2c1O (stereo not drawn)	0.823
CCCn1cnc2cc(NCc3cccc(OC)c3O)ccc21	0.913
Cc1ccc(OCc2nc(C#N)c(N3CCN(Cc4ccccc4)CC3)o2)cc1	0.459*
Cc1cccc(C(=O)Nc2nnc(COc3ccc(C4CCCCC4)cc3)s2)c1	1.08
Cc1ccc(CNC(=O)C2CCN(c3nc4ccc(Br)cc4s3)CC2)cc1	1
Cc1ccc(Cn2cnc3c(nnn3Cc3ccc(F)cc3)c2=O)cc1	0.938
CCN(CC)CCCNC(=O)c1nn2c(C(F)(F)F)c3c(nc2c1Cl)-c1ccccc1CC3	1.26
O=C(Cn1cc(S(=O)(=O)c2ccccc2)c(=O)c2cc(F)ccc21)Nc1ccccc1	1.01
O=C(C1CC1)N1CCc2cc(S(=O)(=O)N(CCc3ccccc3)Cc3ccccc3)ccc21	1.09
CCOc1ccccc1NC(=O)c1cc2c(-c3cccc(OC)c3)nn(C)c2s1	1.01
Cc1c(Cl)cccc1NC(=O)c1cc(C(C)C)on1	1.13
Cc1nnc(NC(=O)c2ccc(S(=O)(=O)N3CCOCC3)cc2)o1	0.51
O=C(CN1C(=O)COc2ccc(S(=O)(=O)N3CCOCC3)cc21)NCCc1ccc(Cl)cc1	0.994
CCOc1ccc(-c2csc(NC(=O)CCCOc3ccc(Cl)cc3)n2)cc1	1.11
CCOC(=O)C1CCCN(C(=O)CCC(=O)Nc2ccc3nc(N4CCC(C)CC4)cc(C)c3c2)C1 (stereo not drawn)	1.05
Nc1nonc1-n1nnc(C(=O)O)c1CSc1nc2ccccc2o1	0.0178*
COc1ccc(C(=O)Nc2c3c(nc4c2CCC4)CCCC3)cc1OC	0.97
Cc1ccc(-c2cc(C(F)F)n3ncc(C(=O)NCc4ccccc4)c3n2)cc1	1.02
CCOC(=O)c1ccc(NC(=O)CSc2nccn2-c2cccc(OC)c2)cc1	0.897
COc1ccc(CCNC(=O)c2ccc3c(c2)nc(C)n3-c2cccc(F)c2)cc1OC	0.976
CC1CCN(c2nc3nonc3nc2Nc2ccc3c(c2)OCO3)CC1	0.945
COc1ccc(CNc2ccc3c(c2)nc(C)n3Cc2ccccc2)cc1OC	0.404*
Cc1cc(NC(=O)CSc2nnc(CNC(=O)COc3ccc(Cl)cc3)o2)no1	0.207*
CC(C)N(Cc1ccccc1)S(=O)(=O)c1ccc(C(=O)Nc2nnc(-c3cccs3)o2)cc1	0.878
SMILES	CBX7 inh
COc1ccc(-c2nc(Nc3cc(F)ccc3C)c3ccccc3n2)cc1OC	1.37
c1ccc(CC2CCN(c3ccc4nnc(-c5ccccc5)n4n3)CC2)cc1	0.796
CCCN(CCC)S(=O)(=O)c1ccc(C(=O)Nc2nnc(-c3ccc(Cl)s3)o2)cc1	1.02
CCOc1ccc(NC(=O)Nc2cc3sccc3n2C)cc1	0.905
COc1ccc(NC(=O)CCc2c(C)nc3c(-c4ccc(F)cc4)c(C)nn3c2C)cc1	1.01
CCCC(=O)NC(c1ccc(OC)cc1)c1cc(Cl)c2cccnc2c1O (stereo not drawn)	0.776
CCOc1ccc(NCC(O)Cn2c(C)c(C)c3ccccc32)cc1 (stereo not drawn)	0.432*
Cc1nnc(NC(=O)c2ccc(S(=O)(=O)N3CCCC(C)C3)cc2)o1 (stereo not drawn)	0.746
Cc1cc(N2CCC(C)CC2)nc2ccc(NC(=O)CCC(=O)N3CCCCCC3)cc12	0.827
COc1ccc(-n2cnc3cc(NCc4cccc5ccccc45)ccc32)cc1	0.311*
CC(CCc1ccccc1)NC(=O)c1ccc2c(c1)ncn2C1CCCC1 (stereo not drawn)	0.841
CSCC[C@@H](C(=O)Nc1ccc(C)c(F)c1)N1Cc2ccccc2C1=O	0.531
OC(COc1ccccc1)Cn1c(Cc2ccccc2)nc2ccccc21 (stereo not drawn)	0.914
CCOC(=O)C1CCN(C(C(=O)NC2CCCCC2)c2ccc(Cl)cc2)CC1 (stereo not drawn)	1.02
CCCn1cnc2cc(NCc3ccccn3)ccc21	0.349*
O=C(Nc1nnc(-c2ccc(Cl)s2)o1)c1ccc(S(=O)(=O)N2CCCCC2)cc1	0.159*
CCc1cc(-c2[nH]ncc2-c2ccc3c(c2)OCCO3)c(O)cc1O	0.686
Cc1ccc2c(c1)NC(=O)C(CC(=O)Nc1ccc(F)cc1C)O2 (stereo not drawn)	1.07
CC(=O)Nc1ccc2c(c1)nc(C)n2Cc1ccccc1	1.15
Cc1nnc(NC(=O)c2ccc(S(=O)(=O)N3CCCc4ccccc43)cc2)o1	0.0335*
Cc1c(Cl)cccc1NC(=O)c1sc2ncn(Cc3ccccc3Cl)c(=O)c2c1C	1.06
COc1ccc(-c2csc(Nc3ccc(C)c(Cl)c3)n2)cc1F	0.392*!
Cc1c(C)n(CC(O)CNC2CCCCC2)c2ccccc12 (stereo not drawn)	0.984

Assay outcomes deposited in PubChem by Bradner/Qi Labs at DFCI.
